Measured values taken from PubChem BioAssay AID651965 (National Center for Advancing Translational Sciences (NCATS), 2013).
The whole screen tested about 340,000 compounds, of which about 6,400 (1.9%) were called active. Not shown: some 4% with an inconclusive outcome. The call rests on the fitted dose curve; in most records, active means well fitted falling curve with a large enough effect; inconclusive means small, poorly fitted or top-dose-only effect; inactive means no such curve, though single readings can be large or run the other way. The full list was thinned out, with actives kept by preference.

What follows are compounds tested against ATP-dependent Clp protease proteolytic subunit (Bacillus subtilis (strain 168)) (UniProt P80244) (assay: qHTS Assay for Activators of ClpP). Settings: purified B. subtilis ClpP, FRET peptide cleavage, 20 min; series mostly up to 57.5 µM.
From the text: The Clp protease proteolytic subunit (ClpP) is the core unit of the Clp complex belonging to the peptidase family S14 that hydrolyzes protein into small peptides in the presence of ATP and magnesium. It is ubiquitously expressed and is the major protease in bacteria. […] Unlike common antibiotics that simply interfere with the essential enzyme activity, ADEP binding activates the ClpP core in the absence of the regulatory Clp-ATPases leading to uncontrolled proteolysis and eventually cell death. Activators binding to the docking site on ClpP can also block formation of the ClpXP and ClpA/C-P holoenzyme complexes interfering with the normal biological functions of ClpP and thus have the potential to become new anti-microbials.
To identify activators of ClpP, a FRET based quenching reversal assay was developed using a purified B. subtilis ClpP and a decapeptide substrate (FRET-FV). The FRET-FV is tagged with a fluorescent molecule amino benzoic acid (donor) at the N-terminus and a nitrotyrosine quencher (acceptor) at the C-terminus. FRET-FV cleaves upon activation of ClpP with ADEP treatement and reverses the quenching effect of the nitrotyrosine causing an increase in fluorescence emission signal at 430nm. This assay was used to screen the Molecular Libraries Small Molecule Repository (MLSMR).
NIH Molecular Libraries Probe Production Centers Network [MLPCN]
NIH Chemical Genomics Center [NCGC]
Assay Submitter (PI): Michael Maurizi, National Cancer Institute
Two and a half microL/well of purified enzyme solution (final concentrations 10 microg/mL B. subtilis ClpP in 100 mM Tris/HCl pH8, 100 mM KCl, 0.05% low protease BSA, 2.5% glycerol, 0.01% Tween-20 buffer) was dispensed into 1536-well assay plates (Greiner, black solid, medium-binding plates) with Aurora Discovery BioRAPTR Flying Reagent Dispenser (FRD, Beckton-Dickenson). Compound solution (23 nL) was transferred to the assay plate using Kalypsys pin tool equipped with a 1536-pin tool. […] FRET signals at time 0 and after 20 min room temperature incubation were obtained using the PerkinElmer Envision plate reader with 320nm excitation and 430nm emission filters. Delta FRET value (Time 20 - Time 0) was calculated and normalized to the delta FRET value of positive control ADEP (5.8 microM final concentration) and negative control DMSO and no enzyme wells.
Further: the source files actives as falling curves though it sought activators and does not explain the sign; nearly all actives have a fitted effect of over 65% in size.

Potency, active:
O=C(CCC1CCCN(C(=O)c2ccc(F)c(F)c2)C1)N1CCN(c2ccccn2)CC1 (stereo not given) 17.8 µM
CCOC(=O)c1cc(C#N)c(N2CCCCC2)nc1-c1ccccc1 28.2 µM
CCCCCC(=O)N1CCN(S(=O)(=O)c2ccc3c(c2)OCCCO3)CC1 28.2 µM
FC(F)(F)c1cccc(-c2cc3ccccc3nc2N2CCCC2)c1 31.6 µM
COc1ccc2c(c1)C(=O)Nc1cc(Cl)ccc1N2 28.2 µM
CCN(CC)CCNC(=O)CCCCCn1c(=O)[nH]c2cc(C(=O)OC)ccc2c1=O 28.2 µM
Cc1nc(N2CCOCC2)nc2c1CCCC2 28.2 µM
COc1ccccc1/C=C/C1=NC(=C\N(C)C)/C(=O)O1 25.1 µM
COc1ccc2c(c1)C(C)=CC(C)(C)N2C(=O)Nc1ccccc1 28.2 µM
O=c1cc(CN2CCN(S(=O)(=O)/C=C/c3ccccc3)CC2)c2ccc(O)cc2o1 10 µM
O=C(/C=C/c1ccc(Cl)cc1)Nc1ccc(Br)cn1 25.1 µM
COc1cccc2c1cc1c(=O)n(CC(=O)N3CCN(c4ccccc4)CC3)nc(C)n12 25.1 µM
CCOC(=O)c1cc2cc(C)ccc2[nH]1 14.1 µM
O=C(Nc1ccn(Cc2ccccc2)n1)c1n[nH]c([N+](=O)[O-])c1Cl 22.4 µM
Cc1ccc(S(=O)(=O)N2CCN(c3ccccc3)CC2)cc1C 17.8 µM
COc1cc(NC(=O)c2cccs2)ccc1NC(=O)c1ccccc1Cl 14.1 µM
O=C1CC2(CCCCC2)Oc2ccc(OCC(=O)N3CCOCC3)cc21 10 µM
O=S(=O)(c1ccc(Cl)cc1)c1nnn2c1nc(NC1CCCC1)c1sccc12 25.1 µM
CCN(CC(=O)Nc1ccccc1OC)C(=O)CC1CC2CCC1C2 (stereo not given) 35.5 µM

Potency, inactive:
O=C(CC(CC(=O)c1ccccc1)c1ccco1)c1ccccc1
COc1ccc(S(=O)(=O)N(C)C[C@H]2OCc3cnnn3CCCC(=O)N([C@H](C)CO)C[C@H]2C)cc1
COc1cc(/C=C/C(=O)O)cc(S(=O)(=O)Nc2ccccc2SC)c1OC
CCc1ccc(C(=O)COC(=O)c2ccco2)cc1
COCc1cccc(-c2csc(C(O)c3ccc(F)cc3)n2)c1 (stereo not given)
CCc1nc2c(OCCOc3ccccc3)cccn2c1N(C=O)Cc1ccc(OC)cc1
c1ccc(Cn2nnc3c(N4CCCCC4)ncnc32)cc1
CC(=O)Oc1ccc(Cn2c(C)c(C(=O)NCc3ccc(C#N)cc3)sc2=O)cc1
O=C(C(=O)N1CCN(c2ccccc2)CC1)c1ccc2c(c1)OCO2
CCCn1c(=O)c(C(=O)Nc2cc(C)ccn2)c(O)c2ccccc21
COc1cccc(C(=O)Nc2ccc3oc(-c4ccc5ccccc5c4)nc3c2)c1
CN(C)Cc1cn(-c2ccccc2)nc1-c1ccccc1
O=C1[C@H]2[C@@H](c3ccc(C(F)(F)F)cc3)N[C@]3(CCCN(Cc4ccc(Cl)cc4)C3=O)[C@H]2C(=O)N1Cc1ccccc1
Cc1ccccc1NC(=O)c1ccc(COc2ccc3c(C)cc(=O)oc3c2)cc1
Cc1cccc(C)c1NC(=O)C(c1cccc2ccccc12)n1c(=O)c(-c2ccco2)nc2ccccc21 (stereo not given)
CSCCC(c1nnnn1Cc1ccccc1)N1CCN(C/C=C/c2ccccc2)CC1 (stereo not given)
Cc1ccc(-n2ncc3c(N4CCC(C(N)=O)CC4)ncnc32)cc1
CC(C)CN1CCC1(C)C(=O)Nc1ccc(OC(F)F)cc1 (stereo not given)
COc1ccc(C=C2CCC3C(CCCC34OCCO4)C2=O)cc1 (stereo not given)
Nc1ccc2nn(-c3ccc(Cl)cc3)nc2c1
COc1ccc(/C=C/c2ccccn2)cc1OC
CC1(C(=O)NCc2ccc(F)c(F)c2)Cc2c(-c3ccc4c(c3)OCO4)ccnc2O1 (stereo not given)
CCN(CC)S(=O)(=O)c1ccc(NC(=O)CN(c2cccc(F)c2)S(C)(=O)=O)cc1
CCc1nc2c(OCc3ccccc3)cccn2c1N(C)C(=O)c1ccco1
COCCNc1nc(-c2ccccc2)nc2c1oc1ccccc12
N#Cc1ccccc1-n1c(N)c(C(=O)N2CCCC2)sc1=S
CCOC(=O)N1CCN(CCC(=O)Nc2cc(OC)ccc2OC)CC1
Cc1cc(-c2ccccc2)n2nc(-c3ccccc3)cc2n1
Cc1ccc(Cc2c(-c3ccc(Cl)cc3)nc3c4ccccc4ccn23)cc1
Cc1ccc(C(=O)NCCSc2c(C)[nH]c3ccccc23)cc1C
CCCNC(=O)c1cc2c(c(-c3cccc(-c4ccc(C#N)cc4)c3)n1)[C@@H](CCO)N(C(=O)CC)C2
Cc1ccc(-c2nc3ccccn3c2Nc2ccc(F)cc2)o1
CO[C@@H]1CN(C)C(=O)c2cc(NC(=O)Nc3cc(F)ccc3F)ccc2OC[C@H](C)N(C(=O)c2ccccn2)C[C@@H]1C
O=C1Nc2ccccc2NC(c2ccc3c(c2)OCO3)=C1N(Cc1ccc(F)cc1)C(=O)c1ccco1
CCOC(=O)c1c(N)nn(C(=O)c2ccccc2)c1-c1ccccc1
COc1cccc2c(=O)n(CC(=O)N3CCCCCC3)ccc12
Cc1cc(NC(C)C)n2c(nc3ccccc32)c1C#N
O=C(CSc1nc(Nc2ccc(F)c(F)c2)c2ccccc2n1)c1ccc(Cl)cc1
CC(C)(C(=O)N1CCC1(C)C(=O)NS(=O)(=O)c1ccc(Br)cc1)c1ccccc1 (stereo not given)
O=c1[nH][nH]c2c1[C@H](c1ccc(Cl)cc1)O[C@H](CCc1ccccc1)C2
O[C@@H]1C[C@H](c2ccccc2)N(Cc2cccs2)C[C@H]1n1cc(C2CC2)nn1
O=C(COc1ccccc1C(=O)Nc1ccccc1)Nc1cccc(F)c1
CC(=O)NC(c1cccc(F)c1)c1nc(-c2cccc(F)c2)cs1 (stereo not given)
COc1ccc(OC)c(C(=O)c2ccc(Cl)cc2)c1
CC(C)(C(=O)NO)c1ccccc1
CCc1ccc(NC(=O)c2cc3c(=O)n(Cc4cccnc4)ccc3nc2C)cc1
COc1cccc(CNC(=O)c2cccnc2Sc2ccc(Cl)cc2)c1
CCOc1ccccc1NC(=O)Cn1c(=O)n(Cc2ccco2)c(=O)c2sc3ccccc3c21
CCOc1n[nH]c(-c2ccccc2)n1
CC(C)NC(=O)C1(C)CCCCCN1C(=O)c1ccc(-c2ccccc2)cc1 (stereo not given)
CCC(CC)C(C(=O)NC1CCCC1)N1CCN(c2cc(C)nc3ccccc23)CC1 (stereo not given)
CCOc1ccccc1NC(=O)Cn1nnc(C(=O)NCc2cccs2)c1N
O=C(NNc1ncnc2c1cnn2-c1ccccc1)c1ccco1
NS(=O)(=O)c1ccc(NC2=CC(c3ccc(F)cc3)N(c3ccc(S(N)(=O)=O)cc3)C2=O)cc1 (stereo not given)
COC(=O)c1ccc(CN2C(=O)C(Cc3ccccc3)ON=C2c2ncccc2C)o1 (stereo not given)
O=C(OCc1cn([C@H]2C[C@H](c3ccccc3)N(C(=O)c3cccs3)C[C@@H]2O)nn1)c1ccccc1
COCCn1c(C)cc(C(=O)COC(=O)CNC(=O)c2ccco2)c1C
OC[C@@H]1CN(Cc2ccncc2)C[C@H](n2cnc3c(N4CCN(c5ccccc5)CC4)ncnc32)O1
CCCn1c(=N)c(C(=O)NCc2ccccc2)cc2c(=O)n3cccc(C)c3nc21
COc1ccc(-c2nc(SCC(=O)N3CCCCC3C)n[nH]2)cc1 (stereo not given)
COc1ccc(NC(=O)C2(C)Cc3c(-c4cccc(NC(C)=O)c4)ccnc3O2)cc1OC (stereo not given)
Cc1nn(Cc2ccccc2)c(C)c1C(=O)NCCCN1CCCC1=O
COc1c(C)cc(C(O)c2ncc(-c3cccc(C(F)(F)F)c3)[nH]2)cc1C (stereo not given)
COc1ccccc1/C=C/c1nc(C#N)c(NC(C)c2ccccc2)o1 (stereo not given)
NS(=O)(=O)c1ccc(NC(=O)CSc2nnc3c(n2)[nH]c2ccccc23)cc1
O=C(c1cc(C2CCCCN2S(=O)(=O)c2ccccc2)on1)N1CCOCC1 (stereo not given)
COc1cncc(-c2cnc3sc(NCCc4ccccn4)nn23)c1
CCc1nc(Nc2ccc(NC(C)=O)cc2)c2oc3ccccc3c2n1
Clc1ccc(-c2cccc3nccn23)cc1
OCCNc1ncnc2oc(-c3ccco3)c(-c3ccco3)c12
COc1ccc(C(C#N)=C2C=CC(=NO)c3ccccc32)cc1
O=C(Nc1cccc(-c2nnc(-c3ccccc3)o2)c1)C1CCCO1 (stereo not given)
CN1CCN(c2ccc3c(c2)OC[C@H](Cc2ccccc2)NS3(=O)=O)CC1
O=C(O)CCC(=O)N(Cc1ccccc1)Cc1ccccc1
COCCNC(=O)c1cc2c(Br)ccc(Br)c2nc1N
CCN(CC)C(=O)C1=C(C)N(Cc2ccc(C(C)(C)C)cc2)C(=O)C(CC(=O)NCc2cccc3ccccc23)C1 (stereo not given)
CCC(C)(C)NC(=O)C(c1ccc(O)cc1)N(C(=O)Cn1nnc2ccccc21)c1ccc(NC(C)=O)cc1 (stereo not given)
CN(Cc1ccccc1F)c1cc2c(c3c1ccn3C)C1CCC2O1 (stereo not given)
C#CCN(C[C@@H]1[C@@H](OC(=O)NC2CC2)[C@@H](OC(=O)NC2CC2)Cn2c(=O)ccc(=O)n21)S(=O)(=O)c1ccc(C)cc1
CCCc1cc(=O)oc2c(C)c(OCC(=O)Nc3ccccn3)ccc12
OC[C@@H]1CN(Cc2ccc(-c3ccccc3)cc2)C[C@H](n2cnc3c(NC4CCCC4)ncnc32)O1
